Source: PubChem
D2 PAM-1: human D2 receptor positive allosteric modulation; P14416; DiscoveRx D2 beta-arrestin cells, luminescence, 90 min; 100% = 57 uM dopamine signal; potentiation, % (test concentration not listed); hit rate 0.23% among 360,000; AID 624464; in the data active = potentiation above about 50%; inconclusive = mostly about 30% to 49%
Target sequence (P14416 whole entry, looked up): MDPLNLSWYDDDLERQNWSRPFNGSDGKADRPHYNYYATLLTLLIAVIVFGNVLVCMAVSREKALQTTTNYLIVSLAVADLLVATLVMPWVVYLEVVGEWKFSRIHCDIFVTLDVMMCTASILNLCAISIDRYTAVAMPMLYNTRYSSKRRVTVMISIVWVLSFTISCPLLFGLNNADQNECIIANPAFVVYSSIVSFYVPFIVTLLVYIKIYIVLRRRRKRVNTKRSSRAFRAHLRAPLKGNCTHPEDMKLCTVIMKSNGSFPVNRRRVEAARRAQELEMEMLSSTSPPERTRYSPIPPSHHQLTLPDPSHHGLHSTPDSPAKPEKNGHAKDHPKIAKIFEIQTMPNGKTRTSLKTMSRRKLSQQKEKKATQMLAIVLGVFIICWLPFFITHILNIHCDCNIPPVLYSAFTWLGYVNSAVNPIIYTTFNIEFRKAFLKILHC
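PathHunter beta-arrestin assay in DiscoveRx D2 cells. Compounds were added with an EC20 of dopamine (50 nM final) for 90 min at 37 deg C. Luminescence was read 1 h after detection reagent, with 57 uM dopamine as the EC100 control.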
D2 antagonist: antagonizes the human D2 dopamine receptor; P14416; HEK293 TREx D2 cells, calcium flux, dopamine EC80; inhibition, % at 10 µM; hit rate 2% among 340,000; AID 485344; in the data active = inhibition above about 30%; inactive = below that, where a call was filed; also: 0% is about no effect
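HEK293 T-REx D2 cells, tet-induced, calcium dye no-wash. Cpd pintool add, 180 s kinetic, then EC80 DA, 180 s kinetic. Ca flux read.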
D2 ag-1: agonists of human D2 dopamine receptor (beta-arrestin). AID 624465. activation, % (test concentration not listed). DiscoveRx PathHunter D2 beta-arrestin, luminescence, 90 min; 100% = 57 uM dopamine signal. hit rate 0.084% among 360,000. P14416; in the data active = activation above about 40%; inconclusive = between about 15% and that limit
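Agonist mode: compounds alone added to overnight-plated D2 PathHunter cells for 90 min at 37 C, with 57 uM final dopamine (EC100) defining full response. Beta-arrestin recruitment detected by chemiluminescent reagent, read after 1 h at ambient temperature.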
D2 PAM-2: positively modulates the human D2 dopamine receptor allosterically; HEK293 T-REx D2, calcium flux, EC20 dopamine potentiation; potentiation, % at 10 µM; hit rate 0.34% among 340,000;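 active = potentiation over 3 SD above the plate norm, cut at about 30% in these data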; also: 0% is about no effect
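Tetracycline-induced Hek293 Trex D2 cells, force-coupled to calcium, loaded with no-wash calcium dye. Compound added with 180 s kinetic read for agonism, then EC20 dopamine and a further 180 s read for potentiation.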
D2 ag-2: D2 dopamine receptor (human) agonism; HEK293 T-REx D2 cells, calcium flux agonist mode; AID 485358; P14416; activation, % at 2 µM; hit rate 0.53% among 340,000;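 active = activation over 3 SD above normal in the single-dose calcium agonist read, cut at about 30% in these data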; also: 0% is about no effect
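Tetracycline-induced HEK293 Trex cells with D2 receptor force-coupled to calcium signaling, plated overnight at 30 C and loaded with no-wash calcium dye. Calcium flux read kinetically for 180 s after compound addition; responses flag agonists.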
D3 ag: confirmation of human D3 dopamine receptor agonists, beta-arrestin; shares compounds with D2 ag-2; DiscoveRx D3 beta-arrestin cells, luminescence, 90 min; Potency, µM (titrated, usually from 76.9 µM), for inactives: at the highest dose activation, actives largely listed as activators; hit rate 4% among 2,300; AID 720506;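 also: potency is read from the fitted curve at half-maximal effect; 100% = dopamine control response; nearly all actives have a fitted effect of over 70% in size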
D2 ag-3: activates human D2 dopamine receptor in D3 counterscreen; hit rate 5.9% among 2,300; Potency, µM (titrated, usually from 76.9 µM), inactives show top-dose activation, most hits filed as activators; shares compounds with D2 ag-2; DiscoveRx PathHunter D2 beta-arrestin, luminescence, 90 min; response scale: percent relative to full dopamine signal; also: potency is read from the fitted curve at half-maximal effect; % of control where 0% means no effect; nearly all actives have a fitted effect of over 70% in size
Starred values were filed as active, the others as inactive. Rows were chosen to be rich in hits. Some 2.4% of all compounds tested hit in one or more screens of this group. Unless noted, calls follow the shape of the dose curve; as a rule, active = well fitted activation curve with a large enough effect; inconclusive = small, poorly fitted or top-dose-only effect; inactive = flat fitted curve, though single readings scatter.

What do the screens show for `O[C@@H]1CN(Cc2ccc(-n3cccn3)cc2)CC[C@H]1N1CCN(c2ccccc2F)CC1`?
D2 PAM-1: -1; D2 antagonist: 39*; D2 ag-1: 8; D2 PAM-2: -23; D2 ag-2: 65*; D3 ag: 17%; D2 ag-3: inconclusive

How did Cc1ccc2[nH]c3c(c2c1)CN(C(=O)CN1CCN(c2ccccn2)CC1)CC3 do in these assays?
D2 PAM-1: 3; D2 antagonist: 8; D2 ag-1: 9; D2 PAM-2: -9; D2 ag-2: 31*; D3 ag: 26%; D2 ag-3: 18%

Results for COc1ccccc1N1CCN(C(CNS(=O)(=O)c2ccccc2)c2ccccc2)CC1 (stereo unspecified) ?
D2 PAM-1: -33; D2 antagonist: 20; D2 ag-1: -1; D2 PAM-2: -15; D2 ag-2: 7; D3 ag: -7%; D2 ag-3: -1%

How did CCOC(=O)c1c(NC(=O)c2cc(=O)c3cc(C)cc(C)c3o2)sc(C)c1C do in these assays?
D2 PAM-2: 17; D2 ag-2: 1

What do the screens show for `CC(=O)N1CCC(N2CCN(c3ccccc3F)CC2)CC1`?
D2 PAM-1: 2; D2 antagonist: 71*; D2 ag-1: 41*; D2 PAM-2: -20; D2 ag-2: 75*; D3 ag: inconclusive; D2 ag-3: inconclusive

Results for CCn1cc(-c2ccccc2)c(C(=O)O)c1-c1ccc(OC)cc1 ?
D2 PAM-1: -23; D2 antagonist: -2; D2 ag-1: 1; D2 PAM-2: 2; D2 ag-2: 1

What do the screens show for `N/C(Cc1cccc2ccccc12)=N\OC(=O)c1cccs1`?
D2 PAM-1: -15; D2 antagonist: -17; D2 ag-1: -1; D2 PAM-2: 0; D2 ag-2: 9

Results for Oc1ccccc1C=NCC(O)c1ccccc1 (stereo unspecified) ?
D2 PAM-1: 11; D2 antagonist: -21; D2 ag-1: -1; D2 PAM-2: 1; D2 ag-2: 4; D3 ag: 12%; D2 ag-3: 6%

How did COc1ccccc1NS(=O)(=O)c1cccc(C(=O)NCC(c2ccccc2OC)N2CCCC2)c1 (stereo unspecified) do in these assays?
D2 PAM-1: -43; D2 antagonist: 11; D2 ag-1: -4; D2 PAM-2: -10; D2 ag-2: 0

What do the screens show for `CC(=O)c1ccc(O[C@@H]2O[C@H](CO)[C@@H](O)[C@H](O)[C@H]2O)cc1`?
D2 PAM-1: -2; D2 ag-1: -1

Results for CCOC(=O)N1CCN(C/C(C)=C/c2ccccc2)CC1 ?
D2 PAM-1: 22; D2 antagonist: 63*; D2 ag-1: inconclusive; D2 PAM-2: -29; D2 ag-2: 63*; D3 ag: 11%; D2 ag-3: inconclusive

What do the screens show for `Cc1ccc2c(CC(=O)Nc3ccc(S(=O)(=O)N4CCCCC4C)cc3)coc2c1` (stereo unspecified)?
D2 PAM-2: -2; D2 ag-2: 3

Results for Cc1cc(NC(=O)COc2coc(CN3CCN(c4ccc(F)cc4)CC3)cc2=O)no1 ?
D2 PAM-1: -7; D2 antagonist: -6; D2 ag-1: -1; D2 PAM-2: 2; D2 ag-2: -1

How did O=C(Nc1ccc2ccccc2c1)N1CCCN(CCOc2ccccc2)CC1 do in these assays?
D2 PAM-1: -6; D2 antagonist: -1; D2 ag-1: 3; D2 PAM-2: -22; D2 ag-2: 38*; D3 ag: 10%; D2 ag-3: 1%

How did Cc1noc(C)c1S(=O)(=O)N(C)C[C@H]1OCc2cnnn2CCCC(=O)N([C@H](C)CO)C[C@H]1C do in these assays?
D2 PAM-1: 6; D2 ag-1: -1

What do the screens show for `COc1ccc(OCc2cc(C(=O)NC3Cc4ccccc4C3)no2)c(Cl)c1`?
D2 PAM-1: 5; D2 ag-1: -1; D2 PAM-2: 3; D3 ag: 2%; D2 ag-3: 0%

Results for CCOc1ccc(CCNC(=O)c2ccc3nc(N4CCOCC4)sc3c2)cc1OCC ?
D2 PAM-1: -4; D2 antagonist: 8; D2 ag-1: 0; D2 PAM-2: 7; D2 ag-2: 0; D3 ag: 14%; D2 ag-3: 1%

What do the screens show for `CCS(=O)(=O)N1CCN(Cc2c[nH]c3ccccc23)CC1`?
D2 PAM-1: -2; D2 antagonist: -35; D2 ag-1: 1; D2 PAM-2: -19; D2 ag-2: 3

Results for CC(C)OC(=O)C(CC(=O)O)NCc1ccccc1 (stereo unspecified) ?
D2 PAM-1: -2; D2 antagonist: 68*; D2 ag-1: -1; D2 PAM-2: 4; D2 ag-2: -1; D3 ag: -8%; D2 ag-3: -4%

Results for Cc1ccccc1OCC(O)CN1CCCCC1 (stereo unspecified) ?
D2 PAM-1: -17; D2 antagonist: 5; D2 ag-1: -2; D2 PAM-2: 2; D2 ag-2: 0

What do the screens show for `CCN(C#N)c1nc(NC(C)C)nc(NC(C)(C)C)n1`?
D2 PAM-1: -3; D2 antagonist: -6; D2 ag-1: -4; D2 PAM-2: -15; D2 ag-2: 40*; D3 ag: -10%; D2 ag-3: -2%

How did OC(CNCCc1ccc(C(F)(F)F)cc1)COc1cccc2ccccc12 (stereo unspecified) do in these assays?
D2 PAM-1: -18; D2 antagonist: 21; D2 ag-1: -10; D2 PAM-2: 8; D2 ag-2: 7; D3 ag: 26%; D2 ag-3: 4%

Results for O=C(CN1C(=O)C2(SCC(=O)N2c2cccc(Cl)c2)c2ccccc21)NC1CCCCC1 (stereo unspecified) ?
D2 PAM-2: -2; D2 ag-2: -1

What do the screens show for `C[C@@H]1O[C@@H](Oc2c(-c3ccc(O)c(O)c3)oc3cc(O)cc(O)c3c2=O)[C@H](O)[C@H](O)[C@H]1O`?
D2 PAM-1: 11; D2 ag-1: -6

How did O=C(NCCc1ccccc1)C1Cc2c(-c3ccccc3Oc3ccccc3)ccnc2O1 (stereo unspecified) do in these assays?
D2 PAM-1: -11; D2 ag-1: -4

How did CCNC(=O)C(=O)Nc1ccc([N+](=O)[O-])cc1 do in these assays?
D2 PAM-1: -10; D2 antagonist: -23; D2 ag-1: -1; D2 PAM-2: -9; D2 ag-2: 25; D3 ag: -1%; D2 ag-3: -1%
